Among the test systems are T-47D breast; BT-549 breast; MDA-MB-435 melanoma; SW-620 colon; HCT-116 colon; HCC-2998 colon; KM12 colon; MCF7 breast.
Common to all, as to test: NCI-60 one-dose screen, 48 h (100 = growth as untreated, 0 = no growth, -100 = all killed)
What all share (settings): 10 µM unless noted

The panel holds about 83,000 compounds, 20% with a hit somewhere; the sample as a whole holds those more often.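 For each line, cells grew in 96-well plates with the test compound present at a single concentration for 48 hours.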 A number with no mark means an inactive call. The source made the active and inactive calls. How the source made its calls: active means growth percent below 10; inactive means the rest.

Take `CCOC(=O)CNS(=O)(=O)CC(=O)c1ccccc1`: the growth with T-47D breast was 91.9%; with BT-549 breast it was 86.4%; with MDA-MB-435 melanoma, 99.7%; in the assay on SW-620 colon, 110%; in the assay on HCT-116 colon it was 103%; in the assay on HCC-2998 colon it was 92.2%. Also, the growth with KM12 colon is 108%.

In the case of `CCOC(=O)c1c(C)oc2ncnc(Nc3ccc(NC(=O)Nc4ccc(CC)cc4)cc3)c12`, the growth in the assay on T-47D breast was 78.3%; with BT-549 breast, 84.5%; in the assay with SW-620 colon it was 113%; in the assay on MCF7 breast, 94.9%; in the assay with HCT-116 colon, 78.8%; with HCC-2998 colon it was 114%. Further, the growth in the assay with KM12 colon was 103%.

In the case of `Cc1ccc2c(c1)C(=O)CCS2`, the growth with T-47D breast is 106%; with BT-549 breast, 101%; in the assay with SW-620 colon it was 97.1%; with MCF7 breast it was 93.3%; with HCT-116 colon it was 103%; with HCC-2998 colon, 99.6%. Also, in the assay on KM12 colon, the growth is 108%.

In the case of `Cc1ccc(C(=O)NN)cc1`, the growth with T-47D breast was 109%; in the assay on BT-549 breast, 98.8%; in the assay with MDA-MB-435 melanoma, 109%; in the assay on MCF7 breast, 99.7%; in the assay with HCT-116 colon, 100%; with HCC-2998 colon it was 99.5%.

As for `COc1cc(/C=C/C(=O)c2ccc(F)cc2)ccc1OCCCCOc1cc2c(cc1OC)C(=O)N1CCCC1C=N2` (centres undefined), the growth was 1.74% (active) with T-47D breast; -49.9% (active) with BT-549 breast; -71% (active) in the assay with MDA-MB-435 melanoma; -59% (active) in the assay with SW-620 colon; -19.5% (active) with MCF7 breast; -87.5% (active) in the assay with HCC-2998 colon. In addition, the growth with KM12 colon is -64.1% (active).

Turning to `CCCCCN1CCN(C(CC(=O)c2ccccc2)C(=O)c2ccccc2)CC1` (centres undefined), the growth in the assay on T-47D breast was 101%; with BT-549 breast, 96.2%; with SW-620 colon, -100% (active); in the assay with MCF7 breast it was 89.6%; with HCT-116 colon, 77.4%; in the assay with HCC-2998 colon it was 106%. The growth in the assay on KM12 colon was 102%.

Take `O=C(CN1CCN(c2cccc(Cl)c2)CC1)N1CCN(c2nnc(-c3ccc(Cl)cc3)c(-c3ccc(Cl)cc3)n2)CC1`: the growth with T-47D breast was 50.1%; in the assay on BT-549 breast it was 87.8%; in the assay on SW-620 colon it was 76.7%; in the assay on MCF7 breast, 55.4%; with HCT-116 colon it was 53.5%; with HCC-2998 colon, 83.6%. Moreover, the growth in the assay on KM12 colon was 57.6%.

In the case of `CCCCCCNc1nc(N2CCOCC2)c2[nH]c(NCCCCCC)nc2n1`, the growth in the assay with T-47D breast is -70.4% (active); in the assay on BT-549 breast, -81.4% (active); with MDA-MB-435 melanoma it was -58.6% (active); in the assay with MCF7 breast, -88.4% (active); with HCT-116 colon it was -100% (active); with HCC-2998 colon, -100% (active). The growth in the assay on KM12 colon was -89.9% (active).

With `CC1(C)C(O)NC(Cl)=C(C#N)C1(C#N)C#N` (centres undefined), the growth in the assay with T-47D breast is 106%; with BT-549 breast, 104%; with SW-620 colon, 102%; with MCF7 breast, 107%; in the assay with HCT-116 colon, 101%; in the assay with HCC-2998 colon it was 90.4%. In addition, in the assay on KM12 colon, the growth was 112%.

Take `CC(=O)Nc1nc(C)c(C(=O)N/N=C/c2cccs2)s1`: the growth in the assay with T-47D breast is 67.8%; in the assay on BT-549 breast it was 120%; in the assay with MDA-MB-435 melanoma, 111%; with SW-620 colon, 94.2%; in the assay with MCF7 breast, 75.7%; with HCC-2998 colon, 114%. Also, the growth with KM12 colon was 116%.

Consider `C[C@@H](c1ccc2c(c1)[nH]c1ccc(Cl)cc12)c1nc2ccc(Cl)cc2[nH]1`, for which the growth in the assay with T-47D breast was 19.1%; in the assay with BT-549 breast it was 68.2%; in the assay on SW-620 colon, 98.7%; in the assay on MCF7 breast, 13.8%; with HCT-116 colon, 79.7%; in the assay on HCC-2998 colon, 92%. For the same compound, the growth in the assay with KM12 colon is 81.9%.

`N#CC1=C(N2CCOCC2)NC2c3ccccc3Sc3ccccc3N2C1=N` (centres undefined): the growth in the assay with T-47D breast was 85.8%; with BT-549 breast, 97.2%; with MDA-MB-435 melanoma, 107%; with MCF7 breast it was 98.4%; in the assay with HCT-116 colon it was 97.2%; in the assay with HCC-2998 colon, 104%. For the same compound, in the assay on KM12 colon, the growth is 110%.

For the compound `COc1ccc2c(c1)/C(=C/c1c(-c3cc(OC)c(OC)c(OC)c3)nc3sccn13)C(=O)N2`, the growth is 86.6% in the assay with T-47D breast; 98.9% with BT-549 breast; 99.9% with SW-620 colon; 92.4% with MCF7 breast; 88.3% with HCT-116 colon; 106% with HCC-2998 colon. For the same compound, the growth in the assay with KM12 colon was 84%.

In the case of `COC1=CC(c2ccc[nH]2)=N/C1=C\c1[nH]c(C)c(C(=O)CCCCC(=O)NC(C)(C)C)c1C`, the growth in the assay with T-47D breast is 40.1%; in the assay with BT-549 breast, -11.2% (active); in the assay with MDA-MB-435 melanoma it was 7.73% (active); in the assay on MCF7 breast, -15.1% (active); in the assay on HCC-2998 colon, 30.5%; with KM12 colon it was 20.5%.

Regarding `N#CCCCCCCCCCCC#N`, the growth was 96.2% with T-47D breast; 102% in the assay on BT-549 breast; 91.9% with MDA-MB-435 melanoma; 104% in the assay on MCF7 breast; 105% in the assay on HCT-116 colon; 95% in the assay with HCC-2998 colon. In addition, the growth in the assay on KM12 colon is 111%.

For `CCCCCCCCCc1cc[n+](CC(=O)c2ccc([N+](=O)[O-])cc2)cc1`, the growth is 22.2% in the assay with T-47D breast; 15.2% in the assay on BT-549 breast; -20.8% (active) with MDA-MB-435 melanoma; -41.3% (active) in the assay on MCF7 breast; -34.5% (active) in the assay on HCT-116 colon; -76.3% (active) in the assay on HCC-2998 colon. In the assay on KM12 colon, the growth is -31.5% (active).

On to `COc1ccccc1CNCCCN1C(=O)c2ccc3c4c(ccc(c24)C1=O)C(=O)N(CCCNCc1ccccc1OC)C3=O`, for which the growth in the assay on T-47D breast is -22.9% (active); with BT-549 breast it was -71.6% (active); in the assay on MDA-MB-435 melanoma, -79.3% (active); in the assay on MCF7 breast, -63.9% (active); in the assay with HCT-116 colon, -60.5% (active); with HCC-2998 colon, -94.7% (active). Also, in the assay on KM12 colon, the growth was -79% (active).

As to `COC1=C(OC)C(=O)c2ccccc2C1=O`, the growth was 59.1% in the assay on T-47D breast; 101% with BT-549 breast; 97% with SW-620 colon; 86.3% with MCF7 breast; 96.2% with HCT-116 colon; 94.5% in the assay on HCC-2998 colon. For the same compound, the growth in the assay on KM12 colon is 105%.
